ChEMBL document CHEMBL2218924, “A broad activity screen in support of a chemogenomic map for kinase signalling research and drug discovery” (Biochem J, 2013)

target: Ephrin type-A receptor 5 (Homo sapiens) (UniProt P54756); conditions: at 1 µM
Sequence (P54756 whole entry): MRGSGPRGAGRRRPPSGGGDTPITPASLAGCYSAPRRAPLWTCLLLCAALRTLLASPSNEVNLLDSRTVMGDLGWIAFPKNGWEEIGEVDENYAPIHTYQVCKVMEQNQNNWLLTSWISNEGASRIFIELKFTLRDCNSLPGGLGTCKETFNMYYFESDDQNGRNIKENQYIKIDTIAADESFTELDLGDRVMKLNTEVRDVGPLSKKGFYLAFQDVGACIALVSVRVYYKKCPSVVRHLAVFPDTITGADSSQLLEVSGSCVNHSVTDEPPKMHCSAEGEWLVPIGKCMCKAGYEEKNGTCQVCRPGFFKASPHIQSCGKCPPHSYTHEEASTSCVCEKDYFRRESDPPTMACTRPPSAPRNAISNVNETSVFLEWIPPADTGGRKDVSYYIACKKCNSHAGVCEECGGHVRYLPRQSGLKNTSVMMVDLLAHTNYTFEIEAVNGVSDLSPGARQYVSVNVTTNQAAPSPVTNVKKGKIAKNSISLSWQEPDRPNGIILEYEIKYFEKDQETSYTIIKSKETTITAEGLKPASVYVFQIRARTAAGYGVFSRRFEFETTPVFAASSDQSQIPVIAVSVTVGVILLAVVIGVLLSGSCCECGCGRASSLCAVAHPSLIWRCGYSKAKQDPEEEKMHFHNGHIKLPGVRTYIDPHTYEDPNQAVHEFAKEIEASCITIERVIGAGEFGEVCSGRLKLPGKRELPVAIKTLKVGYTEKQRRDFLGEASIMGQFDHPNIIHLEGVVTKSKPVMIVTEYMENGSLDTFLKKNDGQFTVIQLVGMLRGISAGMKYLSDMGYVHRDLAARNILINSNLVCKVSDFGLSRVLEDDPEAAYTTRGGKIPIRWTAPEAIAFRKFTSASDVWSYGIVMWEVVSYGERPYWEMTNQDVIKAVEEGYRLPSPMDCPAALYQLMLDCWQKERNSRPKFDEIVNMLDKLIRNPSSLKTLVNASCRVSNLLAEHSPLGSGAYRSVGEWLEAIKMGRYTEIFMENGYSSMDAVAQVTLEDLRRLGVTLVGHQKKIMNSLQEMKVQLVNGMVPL

Going from `CC(C)(C)n1nc(Cc2cccc3ccccc23)c2c(N)ncnc21` to `Nc1ncnc2c1c(-c1ccc(Oc3ccccc3)cc1)cn2C1CCCC1`, the residual activity rises from 21% to 83%.

First: COc1cc2ncnc(Nc3cccc(Cl)c3)c2cc1OC
Second: COc1cc2c(cc1OC)-c1n[nH]c(Nc3cccc(F)c3)c1C2
The residual activity of the first is lower: 77% for the first, 103% for the second.

First: O=C1C(Cl)=C(N2C(=O)CCC2=O)C(=O)c2ccccc21
Second: O=C1NC(=O)c2c1c1c3ccccc3[nH]c1n1cncc21
The residual activity of the first is higher: 119% for the first, 105% for the second.

Compared with `COc1cc2nccc(Oc3ccc(NC(=O)Nc4cc(C)on4)c(Cl)c3)c2cc1OC`, `COc1cc2nccc(Oc3ccc(NC(=S)NC(=O)c4ccccc4C)cc3)c2cc1OC` is higher in residual activity: 2% for the first, 91% for the second.

First: COc1ccc(-c2cnc3c(-c4ccsc4)cnn3c2)cc1
Second: COc1ccc(COc2ccc(Cc3cnc(N)nc3N)cc2OC)cc1
The residual activity of the first is lower: 95% for the first, 111% for the second.

First: O=C(CCCc1ccc(-c2ccccc2F)cc1)Nc1ccc(O)cc1
Second: CCCCc1c(-c2ccc(O)cc2)[nH]c2nccnc12
The residual activity of the first is higher: 111% for the first, 95% for the second.

Going from `CC(C)[C@H](CO)Nc1nc(Nc2cc(N)cc(Cl)c2)c2ncn(C(C)C)c2n1` to `Nc1ncnc2[nH]nc(Nc3ccc(F)cc3)c12`, the residual activity falls from 86% to 82%.

Compared with `CC(C)c1nn(-c2c(Cl)cccc2Cl)c2nc(Cc3ccc(OCCO)cc3)[nH]c(=O)c12`, `CCCCc1c(-c2ccc(OC)cc2)[nH]c2nccnc12` is lower in residual activity: 106% for the first, 100% for the second.

Going from `CCCC(=O)Oc1ccc2[nH]c(C(=O)c3cc4ccccc4[nH]3)cc2c1` to `O=c1cc(N2CCOCC2)oc2c1ccc1ccccc12`, the residual activity rises from 107% to 124%.

With `NC(=O)Nc1sc(-c2ccc(F)cc2)cc1C(N)=O` the residual activity was 90%.

target: Ephrin type-A receptor 5 (Homo sapiens) (UniProt P54756); conditions: at 10 µM

Compared with `CC(C)(C)n1nc(Cc2cccc3ccccc23)c2c(N)ncnc21`, `Nc1ncnc2c1cnn2-c1ccccc1` is higher in residual activity: 5% for the first, 88% for the second.

Going from `COc1cc2ncnc(Nc3cccc(Cl)c3)c2cc1OC` to `COc1cc2c(cc1OC)-c1n[nH]c(Nc3cccc(F)c3)c1C2`, the residual activity rises from 27% to 43%.

First: O=C1C(Cl)=C(N2C(=O)CCC2=O)C(=O)c2ccccc21
Second: O=C1NC(=O)c2c1c1c3ccccc3[nH]c1n1cncc21
The residual activity of the first is higher: 96% for the first, 76% for the second.

First: COc1cc2nccc(Oc3ccc(NC(=O)Nc4cc(C)on4)c(Cl)c3)c2cc1OC
Second: COc1cc2nccc(Oc3ccc(NC(=S)NC(=O)c4ccccc4C)cc3)c2cc1OC
The residual activity of the first is lower: 7% for the first, 53% for the second.

Compared with `Fc1ccc(-c2nc3n(c2-c2ccncc2)CCS3)cc1`, `CSc1nc(-c2ccc(F)cc2)c(-c2ccnc(NC(C)c3ccccc3)c2)[nH]1` (stereo unspecified) is higher in residual activity: 89% for the first, 97% for the second.

Going from `Nc1ncnc2c1c(-c1ccc(Oc3ccccc3)cc1)cn2C1CCCC1` to `O=c1cc(N2CCNCC2)oc2c(-c3ccccc3)cccc12`, the residual activity rises from 38% to 103%.

First: O=C(CCCc1ccc(-c2ccccc2F)cc1)Nc1ccc(O)cc1
Second: CCCCc1c(-c2ccc(O)cc2)[nH]c2nccnc12
The residual activity of the first is higher: 106% for the first, 66% for the second.

Compared with `CC(C)[C@H](CO)Nc1nc(Nc2cc(N)cc(Cl)c2)c2ncn(C(C)C)c2n1`, `Nc1ncnc2[nH]nc(Nc3ccc(F)cc3)c12` is higher in residual activity: 23% for the first, 34% for the second.

First: CC(C)c1nn(-c2c(Cl)cccc2Cl)c2nc(Cc3ccc(OCCO)cc3)[nH]c(=O)c12
Second: CCCCc1c(-c2ccc(OC)cc2)[nH]c2nccnc12
The residual activity of the first is higher: 106% for the first, 83% for the second.

Going from `Nc1n[nH]c2nc3ccccc3nc12` to `O=c1cc(N2CCOCC2)oc2c1ccc1ccccc12`, the residual activity falls from 97% to 93%.

First: CCCC(=O)Oc1ccc2[nH]c(C(=O)c3cc4ccccc4[nH]3)cc2c1
Second: NC(=O)Nc1sc(-c2ccc(F)cc2)cc1C(N)=O
The residual activity of the first is higher: 99% for the first, 28% for the second.
